The list shows a part of the results. How many sequences the whole screen found active is unknown.
Biological target: furin, P09958
Assay: furin cleavage Z-score vs untreated control; higher = more cleavage, active = 3.5 or more, inactive = 1 or less, 8 variable residues between constant flanks
Method in brief: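 In 50 mM HEPES pH 7.5 with CaCl2 and NaCl, purified furin was incubated with bead-anchored 8-mer peptide–cDNA fusions at 1:10 enzyme:substrate in 0.01 ml. Incubation times were 7.5, 15 and 30 min. DNA set free by cleavage was adapter-tagged by PCR and sequenced, with read counts taken as abundance. Log counts relative to furin-free reactions, after lowess adjustment and median absolute deviation scaling, form the cleavage Z-score.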

furin, P09958, sequence (P09958 whole entry): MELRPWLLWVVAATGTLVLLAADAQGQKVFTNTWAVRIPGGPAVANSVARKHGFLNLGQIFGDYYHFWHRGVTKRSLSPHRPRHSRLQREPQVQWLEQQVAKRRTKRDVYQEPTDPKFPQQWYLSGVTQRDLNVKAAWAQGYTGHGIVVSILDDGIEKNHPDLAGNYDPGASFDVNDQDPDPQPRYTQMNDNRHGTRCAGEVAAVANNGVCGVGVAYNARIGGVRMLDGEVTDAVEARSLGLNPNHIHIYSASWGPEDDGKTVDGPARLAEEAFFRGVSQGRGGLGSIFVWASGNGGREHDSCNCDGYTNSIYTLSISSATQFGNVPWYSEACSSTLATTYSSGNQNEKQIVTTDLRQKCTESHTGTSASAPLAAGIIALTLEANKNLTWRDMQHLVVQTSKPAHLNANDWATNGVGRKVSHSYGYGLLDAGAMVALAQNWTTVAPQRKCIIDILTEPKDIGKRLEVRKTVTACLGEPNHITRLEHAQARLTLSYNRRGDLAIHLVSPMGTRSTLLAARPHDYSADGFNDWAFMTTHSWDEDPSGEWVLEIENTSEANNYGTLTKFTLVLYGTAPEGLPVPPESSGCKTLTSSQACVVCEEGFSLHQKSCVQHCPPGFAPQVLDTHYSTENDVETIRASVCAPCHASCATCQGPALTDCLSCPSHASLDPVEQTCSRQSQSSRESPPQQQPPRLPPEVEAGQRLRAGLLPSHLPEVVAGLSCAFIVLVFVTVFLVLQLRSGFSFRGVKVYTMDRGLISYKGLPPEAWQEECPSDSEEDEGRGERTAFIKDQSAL

Sequence | furin cleavage Z-score (7.5 min) | furin cleavage Z-score (15 min) | furin cleavage Z-score (30 min)
CAAGVQEDAAAGNASASA [HC1534] | 0.273 (inactive) | -0.401 (inactive) | -1.13 (inactive)
CAEKPCHRPSAGNASASA [HC2334] | -0.309 (inactive) | 0.292 (inactive) | 0.19 (inactive)
CADRMEECSQAGNASASA [HC1813] | 0.635 (inactive) | -0.476 (inactive) | -0.0128 (inactive)
CARSIKSVPEAGNASASA [FS-1927] | 0.273 (inactive) | -0.944 (inactive) | 0.475 (inactive)
CARTWRSVPEAGNASASA [FS-2528] | 0.349 (inactive) | 0.625 (inactive) | 1.35
CARSARSAPEAGNASASA [FS-2377] | 7.91 (active) | 9.89 (active) | 6.92 (active)
CARWNRFAMIAGNASASA [FS-2200] | 0.704 (inactive) | -0.675 (inactive) | -0.478 (inactive)
CARWPRSDPEAGNASASA [FS-1807] | 2.83 | 2.73 | 4.21 (active)
CARSARSVARAGNASASA [FS-3075] | 5.33 (active) | 7.5 (active) | 6.53 (active)
CASTWCSAHLAGNASASA [HC2508] | 0.983 (inactive) | 0.815 (inactive) | 0.802 (inactive)
CAMILMTHFFAGNASASA [HC1582] | -0.371 (inactive) | -0.697 (inactive) | -2.29 (inactive)
CAHCTTPCSGAGNASASA [HC1955] | -1.08 (inactive) | -1.68 (inactive) | 0.655 (inactive)
CAEQVVCCSMAGNASASA [HC2142] | -0.416 (inactive) | -0.852 (inactive) | 2.1
CAKCDELAAKAGNASASA [HC860] | 1.37 | 1.03 | -0.237 (inactive)
CAGHQREKRGAGNASASA [FS-428] | 11.3 (active) | 13.2 (active) | 10.6 (active)
CAEPPEAKRGAGNASASA [FS-1117] | 0.349 (inactive) | -1.82 (inactive) | -0.871 (inactive)
CAPEKRAKRGAGNASASA [FS-1044] | 10.2 (active) | 9.94 (active) | 7.39 (active)
CARQKKLAEKAGNASASA [FS-2585] | 0.116 (inactive) | -2.1 (inactive) | 0.509 (inactive)
CAKVKREAEKAGNASASA [FS-1674] | 5.11 (active) | 4.39 (active) | 5.05 (active)
CAPEKRSVFAAGNASASA [FS-2874] | -0.508 (inactive) | -0.764 (inactive) | -1.36 (inactive)
CAKVKREKRGAGNASASA [FS-454] | 11.2 (active) | 10.5 (active) | 9.94 (active)
CASVSREDRGAGNASASA [FS-1491] | -0.464 (inactive) | -0.739 (inactive) | -0.69 (inactive)
CAPKPCGIVPAGNASASA [HC406] | 0.0213 (inactive) | 0.68 (inactive) | 1.33
CAESKRLVDTAGNASASA [FS-1880] | -0.698 (inactive) | 0.318 (inactive) | 0.434 (inactive)

Sequence | furin cleavage Z-score (7.5 min) | furin cleavage Z-score (15 min) | furin cleavage Z-score (30 min)
CAEVVTSTTVAGNASASA [HC2238] | -0.88 (inactive) | -1.41 (inactive) | 0.307 (inactive)
CALHKRQVGDAGNASASA [FS-1675] | -0.324 (inactive) | -0.439 (inactive) | 0.074 (inactive)
CALRTREKRGAGNASASA [FS-549] | 7.16 (active) | 7.31 (active) | 5.83 (active)
CALRNRLFRGAGNASASA [FS-359] | 0.887 (inactive) | 1.52 | -0.676 (inactive)
CARQPRSNGDAGNASASA [FS-2292] | 0.463 (inactive) | -0.49 (inactive) | 1.56
CAQRNLKKRGAGNASASA [FS-914] | 10.1 (active) | 13.1 (active) | 11.1 (active)
CAKVKRSQGDAGNASASA [FS-1985] | 3.98 (active) | 3.48 | 3.75 (active)
CAGFDRKKRGAGNASASA [FS-238] | 9.36 (active) | 9.95 (active) | 8.88 (active)
CATTPHSGSWAGNASASA [HC49] | -0.934 (inactive) | -0.777 (inactive) | -0.65 (inactive)
CAEDRDRSELAGNASASA [HC488] | 0.995 (inactive) | 1.63 | 0.694 (inactive)
CARTPCSAHLAGNASASA [HC2473] | 0.852 (inactive) | -0.775 (inactive) | 2.15
CAITPCSAHLAGNASASA [HC2464] | -1.38 (inactive) | 0.00684 (inactive) | -0.357 (inactive)
CATCPCSGSWAGNASASA [HC1860] | -0.794 (inactive) | -0.696 (inactive) | -0.69 (inactive)
CAMTPCSGSWAGNASASA [HC1826] | -0.934 (inactive) | -2.45 (inactive) | -0.784 (inactive)
CAAPHREKRGAGNASASA [FS-398] | 10.8 (active) | 11.4 (active) | 9.9 (active)
CATFAVEKRGAGNASASA [FS-1289] | 1.19 | 0.186 (inactive) | 0.573 (inactive)
CAARGRYSRGAGNASASA [FS-1622] | 1.05 | 0.971 (inactive) | 1.84
CAEVVWSTWVAGNASASA [HC127] | 0.227 (inactive) | 0.0628 (inactive) | -0.337 (inactive)
CARYRRLTGDAGNASASA [FS-1843] | -1.17 (inactive) | -0.169 (inactive) | 1.01
CARYRRCVGWAGNASASA [FS-2389] | 3.27 | 2.12 | 5.02 (active)
CARMCRVAGWAGNASASA [FS-2046] | 0.157 (inactive) | -0.469 (inactive) | 0.75 (inactive)
CARYCRGVSAAGNASASA [FS-1941] | -0.864 (inactive) | -0.376 (inactive) | -0.444 (inactive)
CARYRRTVGIAGNASASA [FS-2851] | 2.96 | 3.86 (active) | 6.08 (active)
CAKQRRIVGIAGNASASA [FS-2869] | 0.0283 (inactive) | -0.751 (inactive) | 0.888 (inactive)

— the supplement of paper PMC3545927
